The results in this text go back to the supplement of paper PMC11537057.

Where a name gives a salt, the structure may show the parent alone. The campaign covered roughly 1,700 compounds. About 15 (0.9%) showed activity. The list comes from a sample in which actives are over-represented; it also holds similar structures and randomly drawn compounds. Values without a mark were called inactive.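 How the source made its calls: active = infection cut by 80% or more with cell growth above 90% in both runs; inactive = the rest.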

The assay relates to HSV-1 strain 17 YFP-ICP4 in A549. In words: HSV-1 infection relative to DMSO (ICP4-YFP per H2B-RFP signal); higher = more viral infection (less antiviral activity), active = hit call of the paper. To be noted: 10 µM; 48 h; MOI: 0.1. How it is done:
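Selleck FDA-approved library (L1300) screened in duplicate at 10 µM on A549 H2B-mRuby cells in 384-well plates, infected with HSV-1 strain 17 YFP-ICP4 at MOI 0.1 one hour before drug addition. Imaged after 2 days at 37°C. Cell growth (H2B-RFP) and infection (ICP4-YFP) are expressed as % of DMSO-treated wells. Hits: growth >90% and infection <20% of DMSO.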
For the compound `CCCCCCCCCC(=O)N[C@H]1[C@H](Oc2c3cc4cc2Oc2ccc(cc2Cl)[C@@H](O[C@@H]2O[C@H](CO)[C@@H](O)[C@H](O)[C@H]2NC(C)=O)[C@@H]2NC(=O)[C@H](NC(=O)[C@@H]4NC(=O)[C@H]4NC(=O)[C@@H](Cc5ccc(c(Cl)c5)O3)NC(=O)[C@H](N)c3ccc(O)c(c3)Oc3cc(O)cc4c3)c3ccc(O)c(c3)-c3c(OC4O[C@H](CO)[C@@H](O)[C@H](O)[C@@H]4O)cc(O)cc3[C@@H](C(=O)O)NC2=O)O[C@H](CO)[C@@H](O)[C@@H]1O` (stereo partly drawn) [Teicoplanin], the HSV-1 infection is 89%.
As for `CN(C)Cc1ccc(S(=O)(=O)n2ccc(/C=C/C(=O)NO)c2)cc1` [Resminostat], the HSV-1 infection is 64.2%.
Turning to `C1=N/C2=N/c3ccc(OCCN4CCCC4)c(c3)COC/C=C/COCc3cccc(c3)C(=C1)N2` [Pacritinib (SB1518)], the HSV-1 infection is 22.2%.
For the compound `COc1ccc(CN(C(=O)[C@@H](N)Cc2c(C)cc(C(N)=O)cc2C)[C@@H](C)c2ncc(-c3ccccc3)[nH]2)cc1C(=O)O` [Eluxadoline], the HSV-1 infection is 97.4%.
As to `O=C(NC[C@H]1CN(c2ccc(N3CCOCC3=O)cc2)C(=O)O1)c1ccc(Cl)s1` [Rivaroxaban], the HSV-1 infection was 110%.
For `N.N.O=C([O-])C[O-].[Pt+2]` [Nedaplatin] the value was 87%; for `N#C[C@@H]1CCCN1C(=O)CNC12CC3CC(CC(O)(C3)C1)C2` [Vildagliptin (LAF-237)], 103%; for `O[C@@H](COc1cccc2ncccc12)CN1CCN(C2c3ccccc3[C@@H]3[C@H](c4ccccc42)C3(F)F)CC1` (stereo partly drawn), 75.2%.
To `CC[C@@H]1C(=O)N(C)c2cnc(Nc3ccc(C(=O)N[C@H]4CC[C@H](N5CCN(CC6CC6)CC5)CC4)cc3OC)nc2N1C(C)C` [Volasertib (BI 6727)] belongs 29.3%; to `CO[C@@]1(NC(=O)CSC[C@@H](N)C(=O)O)C(=O)N2C(C(=O)O)=C(CSc3nnnn3C)CS[C@@H]21` [Cefminox Sodium], 110%; to `Cc1cc(C)c2c(c1)[C@@H](N(Cc1cc(C(F)(F)F)cc(C(F)(F)F)c1)c1nnn(C)n1)CCCN2C[C@H]1CC[C@H](C(=O)O)CC1`, 88.1%.
As for `C#CCN[C@@H]1CCc2ccccc21` [Rasagiline Mesylate], the HSV-1 infection is 98.1%.
Regarding `C[C@H]1CN(C[C@H](Cc2ccccc2)C(=O)NCC(=O)O)CC[C@@]1(C)c1cccc(O)c1` [Alvimopan dihydrate], the HSV-1 infection was 104%.
For the compound `CN1CCN(CCOc2cc(OC3CCOCC3)c3c(Nc4c(Cl)ccc5c4OCO5)ncnc3c2)CC1` [Saracatinib (AZD0530)], the HSV-1 infection is 38.7%.
Regarding `COc1nc2ccc(Br)cc2cc1[C@@H](c1ccccc1)[C@@](O)(CCN(C)C)c1cccc2ccccc12` [Bedaquiline], the HSV-1 infection was 114%.
For the compound `COc1nc2ccc(Br)cc2cc1[C@@H](c1ccccc1)[C@@](O)(CCN(C)C)c1cccc2ccccc12` [Bedaquiline fumarate], the HSV-1 infection is 111%.
For the compound `Cc1cn(-c2cc(NC(=O)c3ccc(C)c(Nc4nccc(-c5cnccn5)n4)c3)cc(C(F)(F)F)c2)cn1` [Radotinib], the HSV-1 infection was 34.8%.
With `C[N+](C)(C)CCO.O=C([O-])C(O)C(O)C(=O)O` (stereo not drawn) [Choline bitartrate], the HSV-1 infection is 97.1%.
In the case of `C[C@H](NC(=O)[C@@H](Cc1ccc2ccccc2c1)NC(=O)[C@@H](C)N)C(=O)N[C@@H](Cc1c[nH]c2ccccc12)C(=O)N[C@H](Cc1ccccc1)C(=O)N[C@@H](CCCCN)C(N)=O`, the HSV-1 infection is 97.6%.
For `Cn1ncc(Cl)c1-c1cc(C(=O)N[C@H](CN)Cc2cccc(F)c2)sc1Cl`, the HSV-1 infection is 52.8%.
Consider `CN(C)N(C)C(=O)[C@@]1(Cc2ccccc2)CCCN(C(=O)[C@@H](Cc2c[nH]c3ccccc23)NC(=O)C(C)(C)N)C1` [Anamorelin], for which the HSV-1 infection was 97%.
`CN1CCc2nc(C(=O)N[C@@H]3C[C@@H](C(=O)N(C)C)CC[C@@H]3NC(=O)C(=O)Nc3ccc(Cl)cn3)sc2C1` [Edoxaban]: the HSV-1 infection was 115%.
Regarding `CN1CCc2nc(C(=O)N[C@@H]3C[C@@H](C(=O)N(C)C)CC[C@@H]3NC(=O)C(=O)Nc3ccc(Cl)cn3)sc2C1` [Edoxaban tosylate Monohydrate], the HSV-1 infection was 124%.
For `Cc1ccccc1-c1cc(N2CCN(C)CC2)ncc1N(C)C(=O)C(C)(C)c1cc(C(F)(F)F)cc(C(F)(F)F)c1` [Netupitant] the value was 114%; for `CC(=O)Oc1c(C)c(C)c2c(c1C)CCC(C)(CCC[C@H](C)CCC[C@H](C)CCCC(C)C)O2` (stereo partly drawn) [Vitamin E Acetate], 116%.
`CC(=O)Oc1ccccc1C(=O)O.CC(=O)Oc1ccccc1C(=O)O.NC(N)=O` [Carbasalate Calcium]: the HSV-1 infection is 90.3%.
Turning to `CNS(=O)(=O)C[C@H]1CC[C@H](N(C)c2[nH]cnc3nccc2-3)CC1`, the HSV-1 infection was 102%.
To `Cc1cc(S(=O)(=O)O)c2c(C)ccc(C(C)C)cc1-2` [Sodium gualenate] belongs 93%; to `COc1ccc(C[C@@H]2c3cc(OC)c(OC)cc3CC[N@+]2(C)CCC(=O)OCCCCCOC(=O)CC[N@@+]2(C)CCc3cc(OC)c(OC)cc3[C@H]2Cc2ccc(OC)c(OC)c2)cc1OC` [Cisatracurium Besylate], 90.4%.
As to `NC(=O)[C@@H]1CC[C@@H]2CN1C(=O)N2OS(=O)(=O)O` [Avibactam sodium], the HSV-1 infection is 116%.
Consider `CN(C)c1ccc2nc3ccc(=[N+](C)C)cc-3sc2c1` [Methylene Blue], for which the HSV-1 infection was 3.01% (active).
For `COc1cc(S(=O)(=O)O)ccc1O` [Sulfogaiacol], the HSV-1 infection is 93.8%.
Consider `N#CC1(c2ccc(NC(=O)c3cccnc3NCc3ccncc3)cc2)CCCC1`, for which the HSV-1 infection is 91.6%.
Turning to `CCCCc1nc2cc(/C=C/C(=O)NO)ccc2n1CCN(CC)CC` [Pracinostat (SB939)], the HSV-1 infection was 44.1%.
On to `C[C@@H](O)[C@@H]1NC(=O)[C@H](CCCCN)NC(=O)[C@@H](Cc2c[nH]c3ccccc23)NC(=O)[C@H](Cc2ccccc2)NC(=O)[C@@H](NC(=O)[C@H](N)Cc2ccccc2)CSSC[C@@H](C(=O)N[C@H](CO)[C@@H](C)O)NC1=O` [Octreotide Acetate], for which the HSV-1 infection is 93.8%.
For `CC1=NN(c2ccc(C)c(C)c2)C(=O)/C1=N\Nc1cccc(-c2cccc(C(=O)O)c2)c1O` [Eltrombopag] the value was 82.4%.
For `CC1=NN(c2ccc(C)c(C)c2)C(=O)/C1=N\Nc1cccc(-c2cccc(C(=O)O)c2)c1O` [Eltrombopag Olamine] the value was 99%; for `CS(=O)(=O)n1cc2c(n1)CN([C@H]1CO[C@H](c3cc(F)ccc3F)[C@@H](N)C1)C2` [Omarigliptin (MK-3102)], 106%.
To `CCCCCCCCCCCCCCCCOc1nc2ccc(C)cc2c(=O)o1` [Cetilistat] belongs 103%.
`CCOc1cc2ncc(C#N)c(Nc3ccc(OCc4ccccn4)c(Cl)c3)c2cc1NC(=O)/C=C/CN(C)C` [Neratinib (HKI-272)]: the HSV-1 infection is 73.4%.
As for `CC(=O)N1C[C@H](O)C[C@H]1C(=O)O` [Oxaceprol], the HSV-1 infection is 97.8%.
For the compound `COC[C@H]1C[C@@H](c2nc(-c3ccc4c(c3)COc3cc5c(ccc6nc([C@@H]7CC[C@H](C)N7C(=O)[C@@H](NC(=O)OC)C(C)C)[nH]c65)cc3-4)c[nH]2)N(C(=O)[C@H](NC(=O)OC)c2ccccc2)C1` [Velpatasvir], the HSV-1 infection is 102%.
Consider `CCC/N=C1\S/C(=C\c2ccc(OC[C@H](O)CO)c(Cl)c2)C(=O)N1c1ccccc1C` [Ponesimod], for which the HSV-1 infection is 57.6%.
Consider `CCOc1ccc(Cc2cc([C@]34OC[C@](CO)(O3)[C@@H](O)[C@H](O)[C@H]4O)ccc2Cl)cc1` [Ertugliflozin], for which the HSV-1 infection is 114%.
Consider `C=C1CC[C@H](O)C/C1=C/C=C1\CCC[C@]2(C)[C@@H]([C@H](C)CCCC(C)(C)O)CC[C@@H]12` [Calcifediol], for which the HSV-1 infection is 89.7%.
For `CCOC(=O)N[C@@H]1CC[C@@H]2[C@@H](C1)C[C@H]1C(=O)O[C@H](C)[C@H]1[C@H]2/C=C/c1ccc(-c2cccc(F)c2)cn1` [Vorapaxar] the value was 113%; for `CN[C@@H]1[C@@H](O)[C@@H](O[C@@H]2[C@@H](O)[C@H](O[C@H]3O[C@H](CN)[C@@H](O)[C@H](O)[C@H]3O)[C@@H](N)C[C@H]2NC(=O)[C@@H](O)CN)OC[C@]1(C)O` [Isepamicin Sulphate], 124%; for `CO/N=C(\C(=O)N[C@@H]1C(=O)N2C(C(=O)[O-])=C(C[n+]3cccc4c3CCC4)CS[C@H]12)c1csc(N)n1` [Cefpirome sulfate], 108%.
With `CC(C)(CO)C(O)C(=O)NCCCO` (racemic) [DL-Panthenol], the HSV-1 infection was 94%.
For `CNC[C@H](O)[C@@H](O)[C@H](O)[C@H](O)CO.CNC[C@H](O)[C@@H](O)[C@H](O)[C@H](O)CO.O=C([O-])CN(CCN(CC(=O)[O-])CC(=O)O)CCN(CC(=O)[O-])CC(=O)O.[Gd+3]` [Gadopentetate Dimeglumine], the HSV-1 infection is 77.6%.
For `COc1ccccc1OCCN` [Carvedilol EP IMpurity E], the HSV-1 infection is 82.6%.
As for `CC(C)[C@H]1C(=O)N[C@@H](CCCN=C(N)N)C(=O)NCC(=O)N[C@@H](CC(=O)O)C(=O)N[C@H](Cc2ccccc2)C(=O)N1C`, the HSV-1 infection is 86.4%.
As for `CNC(=O)c1ccc2cc([C@@]3(O)CCn4cncc43)ccc2c1` [TAK-700 (Orteronel)], the HSV-1 infection is 58.5%.
